We go through 34 compounds from article PMC5540273 (PLoS ONE, 2017).
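Note: KINOMEscan kinase panel screen.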

One assay relates to PRKCE. The note with it: concentration: 1 μM, replicates: in singlicate; n = 1.
`Cc1cccc(-c2nc(-c3ccc(S(C)(=O)=O)cc3)sc2-c2ccncc2)c1`: the “%Inh” value was 7%.

On to `Cc1ccc(NC(=O)c2ccnc(N3CCN(C)CC3)c2)cc1-c1ccc(C(=O)NCC2CC2)cc1` [GW775604], for which the “%Inh” value was 0%.

Turning to `COc1ccc(COc2cc(-n3cnc4ccccc43)sc2C(N)=O)cc1` [GSK1024304], the “%Inh” value was 0%.

Regarding `Fc1ccc(-c2ncn(CCCN3CCOCC3)c2-c2ccccn2)cc1` [SB-211742], the “%Inh” value is listed as 0%.

`CCCCCc1nc2c(N)ncnc2n1CCCCC` [SKF-97255]: the “%Inh” value amounted to 0%.

Turning to `N#Cc1c(N2CCOCC2)sc(-c2ccn[nH]2)c1-c1ccc(Cl)cc1`, the “%Inh” value is 0%.

Turning to `O=C(Nc1cccc(-c2nn3ncccc3c2-c2ccnc(Nc3cccc(C(F)(F)F)c3)n2)c1)c1c(F)cccc1F` [GSK299495], the “%Inh” value is listed as 14%.

On to `CC(=O)Nc1ccc(COc2ccc(Nc3ccnc4cc(-c5ccccn5)ccc34)cc2)cc1.Cl` [GW440148], for which the “%Inh” value is listed as 0%.

In the case of `c1ccc(-c2cc(-c3c[nH]nc3-c3ccccn3)ccn2)cc1` [GW576604], the “%Inh” value amounted to 0%.

Turning to `O=C(c1ccc(-c2cc(-c3c[nH]nc3-c3ccccn3)ccn2)cc1)N1CCOCC1` [GW812171], the “%Inh” value was found to be 14%.

Consider `Nc1nc(-c2ccc3c(N)n[nH]c3c2)cc(N2CCCC2)n1` [GSK2227430], for which the “%Inh” value is recorded as 0%.

In the case of `COc1ccc(Nc2nccc(N3CCC(NC(=O)Nc4cccc(C(C)=O)c4)C3)n2)cc1` (centres unmarked) [GSK1379731], the “%Inh” value is 0%.

For the compound `O=C1Cc2cc(Nc3nc(NCc4cccc(S(=O)(=O)C(F)(F)F)c4)ncc3C(F)(F)F)ccc2N1`, the “%Inh” value was 23%.

Regarding `Cc1cccc(Cn2ccn3c(=O)cc(N4CCOCC4)nc23)c1` [GSK2297542], the “%Inh” value is recorded as 2%.

As to `O=c1cc(N2CCOCC2)nc2n(Cc3cccc(F)c3)ccn12` [GSK2297430], the “%Inh” value turned out to be 3%.

As for `Cc1nnc(-c2ccc3occ(-c4ccc(C(C)O)cc4)c3c2)o1` (centres unmarked), the “%Inh” value amounted to 0%.

Regarding `O=c1cc(N2CCOCC2)nc2n(Cc3cccc4ccccc34)ccn12` [GSK2333389], the “%Inh” value is reported as 0%.

With `Fc1ccc(-c2ncn(CCCN3CCOCC3)c2-c2cccnc2)cc1` [SB-211743], the “%Inh” value is on record as 0%.

With `Cc1ccc(C(=O)NCC(N)=O)cc1-n1c(C)cc(OCc2ccc(F)cc2F)c(Br)c1=O`, the “%Inh” value was 2%.

`Cn1ccc2ncnc(Oc3ccc(NC(=O)Nc4ccncc4)c(Cl)c3)c21`: the “%Inh” value was 0%.

`COc1ccc(Nc2ncc(C#N)c(Nc3ccccc3C(N)=O)n2)cc1N1CCN(C)CC1.Cl` [GSK1558669]: the “%Inh” value is 94.4%.

In the case of `COc1ccc(S(=O)(=O)NC2CCN(c3cc(C)nc(Nc4cccc(C#N)c4)n3)CC2)cc1.O=C(O)C(F)(F)F` [GSK1653539], the “%Inh” value was determined as 0%.

Consider `c1ccc(-c2n[nH]cc2-c2ccnc3ccccc23)nc1` [GW271431], for which the “%Inh” value was 3%.

On to `Nc1nccc(-c2c(-c3ccc(F)cc3)ncn2C2CCN(CC(F)(F)F)CC2)n1` [SB-236560], for which the “%Inh” value was 19%.

`COc1cc2ncn(-c3cc(OCc4sccc4Cl)c(C(N)=O)s3)c2cc1OC` [GSK448459]: the “%Inh” value came out at 0%.

With `O=c1cc(N2CCOCC2)nc2n(Cc3cccc(Cl)c3Cl)c(C3CC3)nn12` [GSK2358994], the “%Inh” value is recorded as 33%.

Turning to `CCc1nc(-c2cccc(C)c2)c(-c2ccnc(NCc3ccccc3)c2)s1`, the “%Inh” value is listed as 0%.

On to `CSc1ccc(-c2cc3ncnc(SCC(=O)O)c3s2)cc1`, for which the “%Inh” value came out at 26%.

For `COc1ccc(Nc2nccc(N3CCC(NC(=O)Nc4cc(C)ccc4C)C3)n2)cc1` (centres unmarked) [GSK1379741], the “%Inh” value is recorded as 13%.

Turning to `CC(C)(C)n1cnc2c(N)ncnc21` [SKF-97359], the “%Inh” value is given as 0%.

As to `O=C(Nc1n[nH]c2cc(-c3cccc(F)c3)ccc12)C1CC1` [SB-735464], the “%Inh” value amounted to 34%.

As to `Cc1c2ccc(N(C)c3ccnc(Nc4cccc(S(N)(=O)=O)c4)n3)cc2nn1Cc1ccccc1.Cl.Cl` [GW787226], the “%Inh” value is recorded as 0%.

As for `O=C(NCCNc1ccnc(Nc2ccc(F)cc2)n1)c1cc2ccccc2s1` [GSK1379874], the “%Inh” value worked out at 5%.

Take `Cc1cn2c(=O)cc(N3CCOCC3)nc2n1Cc1cccc(Cl)c1Cl` [GSK2334006]: the “%Inh” value came out at 13%.

The next assay deals with PRKCH. The conditions noted are these: concentration: 1 μM, replicates: in singlicate; n = 1.
For `Cc1cccc(-c2nc(-c3ccc(S(C)(=O)=O)cc3)sc2-c2ccncc2)c1`, the “%Inh” value is listed as 10%.

As for `Cc1ccc(NC(=O)c2ccnc(N3CCN(C)CC3)c2)cc1-c1ccc(C(=O)NCC2CC2)cc1` [GW775604], the “%Inh” value is reported as 0%.

As to `COc1ccc(COc2cc(-n3cnc4ccccc43)sc2C(N)=O)cc1` [GSK1024304], the “%Inh” value is on record as 0%.

With `Fc1ccc(-c2ncn(CCCN3CCOCC3)c2-c2ccccn2)cc1` [SB-211742], the “%Inh” value came to 0%.

`CCCCCc1nc2c(N)ncnc2n1CCCCC` [SKF-97255]: the “%Inh” value is given as 7%.

As for `N#Cc1c(N2CCOCC2)sc(-c2ccn[nH]2)c1-c1ccc(Cl)cc1`, the “%Inh” value was determined as 2%.

`O=C(Nc1cccc(-c2nn3ncccc3c2-c2ccnc(Nc3cccc(C(F)(F)F)c3)n2)c1)c1c(F)cccc1F` [GSK299495]: the “%Inh” value is 16%.

Regarding `CC(=O)Nc1ccc(COc2ccc(Nc3ccnc4cc(-c5ccccn5)ccc34)cc2)cc1.Cl` [GW440148], the “%Inh” value turned out to be 0%.

With `c1ccc(-c2cc(-c3c[nH]nc3-c3ccccn3)ccn2)cc1` [GW576604], the “%Inh” value came to 0%.

With `O=C(c1ccc(-c2cc(-c3c[nH]nc3-c3ccccn3)ccn2)cc1)N1CCOCC1` [GW812171], the “%Inh” value is 0%.

For `Nc1nc(-c2ccc3c(N)n[nH]c3c2)cc(N2CCCC2)n1` [GSK2227430], the “%Inh” value is reported as 5%.

Turning to `COc1ccc(Nc2nccc(N3CCC(NC(=O)Nc4cccc(C(C)=O)c4)C3)n2)cc1` (centres unmarked) [GSK1379731], the “%Inh” value was 0%.

In the case of `O=C1Cc2cc(Nc3nc(NCc4cccc(S(=O)(=O)C(F)(F)F)c4)ncc3C(F)(F)F)ccc2N1`, the “%Inh” value is on record as 0%.

On to `Cc1cccc(Cn2ccn3c(=O)cc(N4CCOCC4)nc23)c1` [GSK2297542], for which the “%Inh” value amounted to 31%.

With `O=c1cc(N2CCOCC2)nc2n(Cc3cccc(F)c3)ccn12` [GSK2297430], the “%Inh” value worked out at 31%.

As to `Cc1nnc(-c2ccc3occ(-c4ccc(C(C)O)cc4)c3c2)o1` (centres unmarked), the “%Inh” value is listed as 0%.

Take `O=c1cc(N2CCOCC2)nc2n(Cc3cccc4ccccc34)ccn12` [GSK2333389]: the “%Inh” value is listed as 0%.

As for `Fc1ccc(-c2ncn(CCCN3CCOCC3)c2-c2cccnc2)cc1` [SB-211743], the “%Inh” value is given as 0%.

As for `Cc1ccc(C(=O)NCC(N)=O)cc1-n1c(C)cc(OCc2ccc(F)cc2F)c(Br)c1=O`, the “%Inh” value is 1%.

With `Cn1ccc2ncnc(Oc3ccc(NC(=O)Nc4ccncc4)c(Cl)c3)c21`, the “%Inh” value is listed as 16%.

For the compound `COc1ccc(Nc2ncc(C#N)c(Nc3ccccc3C(N)=O)n2)cc1N1CCN(C)CC1.Cl` [GSK1558669], the “%Inh” value is reported as 86%.

For the compound `COc1ccc(S(=O)(=O)NC2CCN(c3cc(C)nc(Nc4cccc(C#N)c4)n3)CC2)cc1.O=C(O)C(F)(F)F` [GSK1653539], the “%Inh” value was found to be 11%.

On to `c1ccc(-c2n[nH]cc2-c2ccnc3ccccc23)nc1` [GW271431], for which the “%Inh” value is listed as 9%.

For `Nc1nccc(-c2c(-c3ccc(F)cc3)ncn2C2CCN(CC(F)(F)F)CC2)n1` [SB-236560], the “%Inh” value was 0%.

For the compound `COc1cc2ncn(-c3cc(OCc4sccc4Cl)c(C(N)=O)s3)c2cc1OC` [GSK448459], the “%Inh” value came out at 0%.

Regarding `O=c1cc(N2CCOCC2)nc2n(Cc3cccc(Cl)c3Cl)c(C3CC3)nn12` [GSK2358994], the “%Inh” value came to 0%.

For `CCc1nc(-c2cccc(C)c2)c(-c2ccnc(NCc3ccccc3)c2)s1`, the “%Inh” value was found to be 0%.

Turning to `CSc1ccc(-c2cc3ncnc(SCC(=O)O)c3s2)cc1`, the “%Inh” value stood at 2%.

For `COc1ccc(Nc2nccc(N3CCC(NC(=O)Nc4cc(C)ccc4C)C3)n2)cc1` (centres unmarked) [GSK1379741], the “%Inh” value turned out to be 0%.

Turning to `CC(C)(C)n1cnc2c(N)ncnc21` [SKF-97359], the “%Inh” value is listed as 0%.

`O=C(Nc1n[nH]c2cc(-c3cccc(F)c3)ccc12)C1CC1` [SB-735464]: the “%Inh” value was found to be 8%.

For `Cc1c2ccc(N(C)c3ccnc(Nc4cccc(S(N)(=O)=O)c4)n3)cc2nn1Cc1ccccc1.Cl.Cl` [GW787226], the “%Inh” value was 0%.

As to `O=C(NCCNc1ccnc(Nc2ccc(F)cc2)n1)c1cc2ccccc2s1` [GSK1379874], the “%Inh” value was found to be 17%.

In the case of `Cc1cn2c(=O)cc(N3CCOCC3)nc2n1Cc1cccc(Cl)c1Cl` [GSK2334006], the “%Inh” value is given as 28%.
